Reference: PubChem BioAssay
The source made the active and inactive calls.

How the values were obtained:
[1] = binders of probe aFSTL3 on microarray, primary screen, stem cell growth factor project, biochemical, small-molecule microarray, fluorescence 635/667 (AID 1064); conditions: higher = more signal;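 also: measures binding of the biotinylated anti-FSTL3 antibody to printed compounds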
[2] = binders from COS7 lysate, DM2A8 probe, primary screen, torsin A project, cell lysate, small-molecule microarray, fluorescence 635/667 (AID 1065); conditions: higher = more signal, COS7 lysate expressing mutant human TOR1A
[3] = binders of probe aFGF2 on microarray, primary screen, stem cell growth factor project, biochemical, small-molecule microarray, fluorescence 635/667 (AID 1067); conditions: higher = more signal;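 also: measures binding of biotinylated aFGF2 protein to printed compounds on slides; z-score merges feature fluorescence and signal-to-noise across triplicate slides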
[4] = binders of probe aFGF10 on microarray, primary screen, stem cell growth factor project, biochemical, small-molecule microarray, fluorescence 635/667 (AID 1071); conditions: higher = more signal;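 also: score merges 667 nm spot intensity and signal to noise from triplicate slides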
[5] = target: Neurogenic locus notch homolog protein 2 (Homo sapiens) (UniProt Q04721); experiment: Notch2 binders on small-molecule microarrays, primary screen, biochemical, small-molecule microarray, 635 nm fluorescence, stem cell growth factors (AID 1073); conditions: Notch2 binding, higher = more signal
[6] = target: Pro-neuregulin-1, membrane-bound isoform (Homo sapiens) (UniProt Q02297); experiment: NRG1 binders on small-molecule microarrays, primary screen, psychiatric disease protein project, biochemical, small-molecule microarray, fluorescence 635/667 (AID 1075); conditions: NRG1 binding, 635 nm fluorescence, higher = more signal;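 also: score combines 667 nm spot fluorescence with signal to noise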
[7] = system: Neuregulin-1 EGF-like domain; experiment: binders of neuregulin-1 EGF-like domain, primary screen, biochemical, small-molecule microarray, 635 nm fluorescence (AID 1081); conditions: small-molecule microarray binding, higher = more signal;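 also: binding of the protein to compounds printed on small-molecule microarray slides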
[8] = FRG1 promoter luciferase signal modulators, primary screen, FRG1 inhibition for FSHD, cell-based, C2C12 myotubes, firefly/Renilla luciferase, luminescence (AID 1084); conditions: higher = more signal, called active from +8 up or from −8 down
[9] = binders of probe aFST on microarray, primary screen, stem cell growth factor project, biochemical, small-molecule microarray, fluorescence 635/667 (AID 1086); conditions: higher = more signal;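 also: score merges 667 nm fluorescence with signal-to-noise of each printed compound spot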
[10] = binders of probe aHhip on microarray, primary screen, stem cell growth factor project, biochemical, small-molecule microarray, fluorescence 635/667 (AID 1087); conditions: higher = more signal;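 also: score merges spot fluorescence at 667nm with spot signal to noise ratio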

Neurogenic locus notch homolog protein 2 (Homo sapiens), sequence (Q04721 whole entry, looked up, canonical isoform): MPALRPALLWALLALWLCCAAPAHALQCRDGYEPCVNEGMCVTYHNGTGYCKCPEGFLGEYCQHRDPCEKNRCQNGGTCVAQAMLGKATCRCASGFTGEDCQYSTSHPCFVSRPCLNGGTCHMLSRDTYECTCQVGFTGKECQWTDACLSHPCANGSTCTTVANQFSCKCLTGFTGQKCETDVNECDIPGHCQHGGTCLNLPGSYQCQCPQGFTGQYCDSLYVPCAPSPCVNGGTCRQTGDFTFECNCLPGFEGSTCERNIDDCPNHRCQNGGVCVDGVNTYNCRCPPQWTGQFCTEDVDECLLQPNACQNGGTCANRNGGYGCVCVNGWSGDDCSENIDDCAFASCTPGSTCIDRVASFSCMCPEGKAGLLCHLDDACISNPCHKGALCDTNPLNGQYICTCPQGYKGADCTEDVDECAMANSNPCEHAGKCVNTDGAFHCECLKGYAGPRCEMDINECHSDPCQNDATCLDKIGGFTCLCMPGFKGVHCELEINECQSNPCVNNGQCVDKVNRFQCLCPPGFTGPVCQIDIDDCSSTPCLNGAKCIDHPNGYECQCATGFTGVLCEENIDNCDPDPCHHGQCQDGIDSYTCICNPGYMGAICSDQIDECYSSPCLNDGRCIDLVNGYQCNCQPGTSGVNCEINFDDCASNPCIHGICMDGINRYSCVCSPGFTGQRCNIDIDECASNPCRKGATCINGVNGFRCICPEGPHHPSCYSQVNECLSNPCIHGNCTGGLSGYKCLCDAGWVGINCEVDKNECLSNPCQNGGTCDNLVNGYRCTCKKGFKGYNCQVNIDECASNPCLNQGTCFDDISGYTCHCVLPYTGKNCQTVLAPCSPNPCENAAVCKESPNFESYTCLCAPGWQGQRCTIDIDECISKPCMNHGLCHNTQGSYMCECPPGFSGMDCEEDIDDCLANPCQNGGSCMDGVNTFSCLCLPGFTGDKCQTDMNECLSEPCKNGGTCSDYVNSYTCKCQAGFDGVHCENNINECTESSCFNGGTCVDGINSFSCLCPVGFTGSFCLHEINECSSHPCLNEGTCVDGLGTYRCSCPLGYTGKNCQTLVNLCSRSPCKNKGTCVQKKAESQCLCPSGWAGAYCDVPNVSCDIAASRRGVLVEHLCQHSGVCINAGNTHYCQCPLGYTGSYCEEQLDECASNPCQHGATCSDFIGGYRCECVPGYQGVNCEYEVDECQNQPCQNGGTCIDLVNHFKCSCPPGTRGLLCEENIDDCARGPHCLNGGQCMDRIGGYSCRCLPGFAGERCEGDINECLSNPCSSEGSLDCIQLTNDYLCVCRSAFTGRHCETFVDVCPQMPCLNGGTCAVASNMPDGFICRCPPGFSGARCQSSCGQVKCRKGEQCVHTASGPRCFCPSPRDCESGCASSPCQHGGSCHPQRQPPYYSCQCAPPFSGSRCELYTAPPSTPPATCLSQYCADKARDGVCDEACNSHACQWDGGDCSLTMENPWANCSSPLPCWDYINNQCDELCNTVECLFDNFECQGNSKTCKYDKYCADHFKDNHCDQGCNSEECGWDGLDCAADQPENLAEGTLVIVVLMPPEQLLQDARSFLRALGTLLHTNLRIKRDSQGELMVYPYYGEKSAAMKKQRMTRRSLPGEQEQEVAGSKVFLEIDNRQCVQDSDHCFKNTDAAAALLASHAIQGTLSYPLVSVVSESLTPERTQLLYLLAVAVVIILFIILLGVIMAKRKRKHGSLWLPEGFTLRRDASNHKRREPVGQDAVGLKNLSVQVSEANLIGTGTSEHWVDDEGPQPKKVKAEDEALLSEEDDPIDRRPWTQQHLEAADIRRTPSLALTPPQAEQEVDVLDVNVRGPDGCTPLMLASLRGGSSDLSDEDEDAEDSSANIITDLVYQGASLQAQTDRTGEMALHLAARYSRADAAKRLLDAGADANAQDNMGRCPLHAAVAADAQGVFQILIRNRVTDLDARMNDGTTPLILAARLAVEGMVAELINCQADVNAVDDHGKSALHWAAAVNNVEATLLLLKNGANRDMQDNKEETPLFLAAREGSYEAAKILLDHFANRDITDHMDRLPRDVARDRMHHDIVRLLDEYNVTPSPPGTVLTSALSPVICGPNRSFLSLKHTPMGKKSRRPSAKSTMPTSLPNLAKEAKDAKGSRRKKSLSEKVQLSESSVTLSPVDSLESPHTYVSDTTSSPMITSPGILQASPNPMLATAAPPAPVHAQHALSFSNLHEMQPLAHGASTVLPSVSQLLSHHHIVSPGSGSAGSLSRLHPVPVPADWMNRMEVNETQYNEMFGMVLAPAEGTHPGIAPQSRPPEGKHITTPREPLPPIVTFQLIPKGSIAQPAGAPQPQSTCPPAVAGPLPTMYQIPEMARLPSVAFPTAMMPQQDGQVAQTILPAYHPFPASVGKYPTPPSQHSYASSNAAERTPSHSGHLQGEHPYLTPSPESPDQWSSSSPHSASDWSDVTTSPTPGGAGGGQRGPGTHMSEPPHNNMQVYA
Pro-neuregulin-1, membrane-bound isoform (Homo sapiens), sequence (Q02297 whole entry, looked up, the tested form may be a part, canonical isoform): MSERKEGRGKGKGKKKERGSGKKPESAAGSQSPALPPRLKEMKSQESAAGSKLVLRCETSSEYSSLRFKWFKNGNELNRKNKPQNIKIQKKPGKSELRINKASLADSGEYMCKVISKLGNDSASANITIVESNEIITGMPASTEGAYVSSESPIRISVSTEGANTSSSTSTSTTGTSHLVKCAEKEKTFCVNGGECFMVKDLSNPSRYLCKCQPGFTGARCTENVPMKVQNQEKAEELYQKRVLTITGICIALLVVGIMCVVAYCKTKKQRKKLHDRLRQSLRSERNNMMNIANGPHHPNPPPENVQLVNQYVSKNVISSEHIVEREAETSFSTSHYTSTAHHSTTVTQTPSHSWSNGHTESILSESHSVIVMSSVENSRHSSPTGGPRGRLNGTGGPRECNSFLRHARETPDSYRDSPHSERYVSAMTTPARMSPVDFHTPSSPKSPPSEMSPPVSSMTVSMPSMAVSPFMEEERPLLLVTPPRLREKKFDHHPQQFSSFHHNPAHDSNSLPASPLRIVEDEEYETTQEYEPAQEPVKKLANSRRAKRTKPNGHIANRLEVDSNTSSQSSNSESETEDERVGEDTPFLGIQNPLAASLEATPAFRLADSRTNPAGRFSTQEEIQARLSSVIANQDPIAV

Structure (SMILES)	composite z-score [1]	composite z-score [2]	composite z-score [3]	composite z-score [4]	composite z-score [5]	composite z-score [6]	composite z-score [7]	z-score [8]	composite z-score [9]	composite z-score [10]
C=CCOC(=O)[C@@H]1[C@H]2C(=O)O[C@H](c3ccccc3)[C@H](c3ccccc3)N2[C@H](c2ccc(OCCOC(=O)[C@@H]3C[C@@H]4C(=O)NCC(=O)N4[C@@H]3c3ccc(O)cc3)cc2)[C@@]12C(=O)Nc1ccc(I)cc12	-0.415	0.778	0.0428	0.371	0.364	1.04	1.26	1.12 (inactive)	0.0347	-0.0391
COC(=O)[C@@]1(Cc2ccc(OC)cc2)[C@H]2c3cc(C(=O)N(C)C)n(CCc4ccccn4)c3C[C@H]2CN1C(=O)c1ccccc1	1.63	-0.0525	0.638	0.402	1.61	0.428	1.05	0.845 (inactive)	1.38	0.47
C=CC[C@@]1(C(=O)NCCN2CCOCC2)N=C(c2ccc(OCCCO)cc2)O[C@@H]1c1ccccc1N=[N+]=[N-]	1.4	-0.355	-0.119	0.686	0.322	1.37	1.03	2.98 (inactive)	0.803	-0.0645
O=C1C2C=CC(C(O)CCc3ccccc3)N(Nc3ccccc3F)C2C(=O)N1c1ccccc1 (stereo not given)	-0.114	0.203	0.179	0.763	1.68	0.572	1.15	0.957 (inactive)	1.16	-0.191
CC(C)C(=C=CC[C@@H](O)c1ccc(OCCO)cc1)C[C@@H](O)COCc1ccccc1	-0.342	0.3	-0.085	-0.376	-0.0534	-0.849	0.449	-1.74 (inactive)	-0.0716	-0.0994
CC(C)C(=C=CC[C@H](O)c1ccc(OCCO)cc1)CCO	-0.0762	0.887	-0.1	0.904	0.255	1.69	0.895	0.305 (inactive)	0.326	-0.0994
COCCOC(=O)N1C(=O)[C@@]2(c3ccccc31)[C@H](c1ccc(O)cc1)N1[C@H](c3ccccc3)[C@H](c3ccccc3)OC(=O)[C@H]1[C@@H]2C(=O)Nc1nc2ccccc2s1	0.161	0.912	-0.0441	0.175	1.16	1.38	1.11	-0.929 (inactive)	0.5	0.0139
Oc1ccc2cc[n+](Cc3sc4ccccc4c3Cl)cc2c1	0.997	-0.466	-0.0976	-0.299	-0.308	-0.159	1.64	1.7 (inactive)	0.031	0.16
C=CC[C@@]12N=C(c3ccc(OCCCO)cc3)O[C@@H]1c1ccccc1N(C)C2=O	0.463	0.233	0.128	0.638	0.8	1.38	1.31	1.72 (inactive)	0.593	0.0972
C=C(CCCC)/C(=C/C[C@H](OC(C)=O)c1ccccc1OCCO)c1cc(C(=O)OC)ccc1OC	-0.198	-0.268	-0.134	0.339	-0.264	-0.35	0.48	-0.214 (inactive)	-0.201	-0.134
COc1ccc(CCNC(=O)[C@@H]2c3ccccc3C(=O)N(Cc3ccccc3Cl)[C@H]2c2ccc(CO)cc2)cc1	0.199	0.0795	-0.123	0.218	0.586	0.8	1.38	-2.28 (inactive)	0.19	-0.214
COC(=O)C(CC#Cc1ccc2c(c1)[C@]1(C(=O)N2)[C@H](c2ccc(OCCO)cc2)N2[C@H](c3ccccc3)[C@H](c3ccccc3)OC(=O)[C@H]2[C@@H]1C(=O)N1CCc2cc(OC)c(OC)cc2C1)C(=O)OC	0.931	0.802	0.119	1.05	1.42	1.07	1.25	2.24 (inactive)	1.6	0.876
COC(=O)C(CC#Cc1ccc2c(c1)[C@]1(C(=O)N2)[C@H](C(=O)Nc2nc3ccccc3s2)[C@H]2C(=O)O[C@H](c3ccccc3)[C@H](c3ccccc3)N2[C@@H]1c1ccccc1OCCO)C(=O)OC	0.0102	0.628	0.0941	1.12	1.26	1.07	1.31	1.43 (inactive)	0.709	-0.0296
C=CC1(C(=O)OC)CC=C(C(=O)OC)CC1 (stereo not given)	-0.219	0.191	-0.0226	1.17	1.12	1.73	1.12	-0.941 (inactive)	0.0908	0.0623
Cc1ccc(S[C@]2(C(=O)NC3CC3)CC(=O)N(Cc3ccccc3)[C@@H]2c2ccc(CO)cc2I)cc1	0.433	-0.703	-0.146	0.333	-0.823	1.23	0.966	-2.74 (inactive)	-0.73	-0.0047
COc1ccc(-c2cc3c(c(-c4ccc(Oc5ccccc5)cc4)n2)[Si](C(C)C)(C(C)C)OC3)cn1	-0.264	-0.65	-0.163	0.0106	0.358	-0.264	-0.502	-0.211 (inactive)	0.406	-0.0994
CCCCN1CC=CC23O[C@@H]4C=CCCOC(=O)C4[C@H]2C(=O)N(CCCCCCO)[C@@H]3C1=O (stereo not given in full)	-0.206	-0.596	-0.246	-0.309	-1.1	1.2	1.41	0.357 (inactive)	-0.422	-0.7
COc1cc2c(cc1OC)CN(C(=O)[C@@H]1[C@H]3C(=O)O[C@H](c4ccccc4)[C@H](c4ccccc4)N3[C@H](c3ccccc3OCCO)[C@@]13C(=O)Nc1ccc(C#CCCO)cc13)CC2	0.718	0.531	-0.152	0.671	0.626	0.86	1.23	0.876 (inactive)	1.25	0.0458
C=C(CC1([C@@H](NP(=O)(c2ccccc2)c2ccccc2)[C@H]2C[C@@H]2CCCC)CC1)c1ccccc1	0.591	-0.417	-0.218	0.194	1.42	0.896	0.843	2.47 (inactive)	1.07	0.419
COC(=O)[C@@]1(Cc2ccc(OC)cc2)[C@H]2c3cc(C(=O)N(C)C)n(C)c3C[C@H]2CN1C(=O)c1ccccc1	0.32	0.35	0.24	0.759	1.66	1.85	1.18	1.76 (inactive)	1.48	0.658
COc1cc(C(O)C2C=CC3C(=O)NC(=O)C3N2Nc2ccccn2)cc(OC)c1OC (stereo not given)	-0.184	0.299	0.0353	0.52	1.4	0.802	1.3	1.73 (inactive)	0.0676	-0.0618
COC(=O)[C@H](Cc1ccccc1)N[C@@H](/C=C/C1CC1)[C@H](O)Cc1ccccc1	0.115	-0.355	0.0748	0.699	-1.08	-0.292	0.583	-2.66 (inactive)	-0.575	-0.409
COCCCNC(=O)[C@@H]1c2ccccc2C(=O)N(Cc2ccccc2Cl)[C@H]1c1ccc(CO)cc1	0.189	-0.0402	-0.117	-0.247	0.161	0.379	1.48	-1.76 (inactive)	0.465	-0.0237
COc1ccc([Si](C)(C)[C@H]2[C@H](CC(=O)N3Cc4ccccc4C[C@H]3CO)O[C@@]3(C(=O)N(Cc4cccc(N5CCC5=O)c4)c4ccccc43)[C@@H]2C)cc1	-0.26	0.479	-0.07	0.726	0.793	0.871	1.29	-2.41 (inactive)	0.256	-0.13
COC(=O)[C@@]1(Cc2ccccc2)N=C(c2ccc(OCCCO)cc2)O[C@H]1c1ccccc1	0.348	0.0099	0.0243	0.531	-0.165	1.5	0.939	-2.3 (inactive)	-0.053	-0.169
CC(CO)N1C(=O)[C@@H]2C3C(=O)OCCC/C=C\[C@H]3OC23C=CCN(C(C)(C)C)C(=O)[C@@H]13 (stereo not given in full)	0.104	0.733	-0.0971	0.255	0.162	0.182	1.17	-1.23 (inactive)	-0.269	0.0373
COc1ccc(C#Cc2ccc3c(c2)[C@]2(C(=O)N3)[C@H](C(=O)NC[C@H](O)c3ccccc3)[C@H]3C(=O)O[C@H](c4ccccc4)[C@H](c4ccccc4)N3[C@@H]2c2ccc(O)cc2)cc1	-0.384	0.736	-0.0824	0.857	1.2	1.52	1.34	0.254 (inactive)	0.243	-0.201
COC(=O)[C@@]1(CCS(=O)(=O)c2ccccc2)N=C(c2ccc(OCCCO)cc2)O[C@H]1c1ccccc1CN=[N+]=[N-]	0.959	0.38	-0.0533	-0.303	0.914	0.975	1.23	-3.26 (inactive)	0.883	-0.0634
CN(C)CCCCCCNC(=O)[C@H]1C[C@H]2C(=O)N3CCC[C@H]3C(=O)N2[C@H]1c1ccc(O)cc1	-0.0698	1.93	0.0082	1.16	0.863	0.854	1.49	3.92 (inactive)	0.2	0.151
C=CCC(OC(C)=O)[C@@H]1[C@@H](N(Cc2ccc(-c3ccccc3)cc2)C(=O)c2cccc3ccccc23)c2cc(OCCCO)ccc2N1C(=O)c1ccc(-c2ccccc2)cc1 (stereo not given in full)	0.103	0.177	0.0521	0.19	0.0198	-0.0375	-0.159	-1.45 (inactive)	0.461	-0.0006
